We go through ten molecules from PubChem BioAssay (NCATS).

“And” between values parts separate entries of the source, which are not always exact repeats. Identical values can stand only once. Results filed as inconclusive are left out. Unmarked numbers belong to inactive results. The source made the active and inactive calls. Calls come from the whole dose curve; as a rule, active = well fitted cell-killing curve with a large enough effect; inconclusive = small, poorly fitted or top-dose-only effect; inactive = flat fitted curve, though single readings scatter.
% is set by controls: 0 for no effect and ±100 for the full control effect; potency is the fitted concentration of half-maximal effect.

This test is described as follows: Cellular viability qHTS for adrenocortical cancer (ACC) cell line SW-13 (AID 1963989).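 For activity (max response): cells grown in serum-free medium with ITS supplement.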 Note: nearly all actives have a fitted effect of over 65% in size. The note with it: SW-13 ACC cells viability, CellTiter-Glo, 48 h; activity (max response): active compounds read low. Put shortly: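 48 h treatment, SW-13 in ITS/DMEM serum-free; doses up to 46 uM; readout CellTiter-Glo luminescence; curve fit four-parameter logistic.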
For orientation: Quantitative high-throughput screening tests each substance at several concentrations.
Turning to `COc1ccc([C@@H]2Sc3ccccc3N(CCN(C)C)C(=O)[C@@H]2OC(C)=O)cc1`, the activity (max response) is -9.3% and 4.69%.

For the molecule `CC(C)COCC(CN(Cc1ccccc1)c1ccccc1)N1CCCC1` (stereo not given), the Potency is 4.11 µM (active) and 28.2 µM (active).

As to `Cc1ccc(S(=O)(=O)Cc2nc(-c3ccc(C(=O)NCc4cccnc4)cc3)oc2C)cc1`, the Potency was 199 nM (active).

With `CC/C=C(\C(=O)N[C@@H]1C(=O)N2C(C(=O)OCOC(=O)C(C)(C)C)=C(COC(N)=O)CS[C@H]12)c1csc(N)n1`, the activity (max response) was 13.8%.

Regarding `CCN(CC)CCCC(C)Nc1c2ccc(Cl)cc2nc2ccc(OC)cc12` (stereo not given), the Potency is 28200 nM (active).

As for `COc1cc(C(=O)O)ccc1NC(=O)[C@@H]1N[C@@H](CC(C)(C)C)[C@](C#N)(c2ccc(Cl)cc2F)[C@H]1c1cccc(Cl)c1F`, the activity (max response) was 1.9%.

For the molecule `CC(=O)OCC1=C(C(=O)O)N2C(=O)[C@@H](NC(=O)Cc3cccs3)[C@H]2SC1`, the activity (max response) was 10.2%.

Turning to `CC[C@]1(O)C[C@@H]2CN(CCc3c([nH]c4ccccc34)[C@@](C(=O)OC)(c3cc4c(cc3OC)N(C)[C@H]3[C@@](O)(C(=O)OC)[C@H](OC(C)=O)[C@]5(CC)C=CCN6CC[C@]43[C@@H]65)C2)C1`, the Potency is 25.9 nM (active) and 92 nM (active).

On to `Cc1c[nH]c2ncnc(N3CCC(CN)(C(=O)Nc4cccc(OC(=O)N(C)C)c4)CC3)c12`, for which the activity (max response) was -9.88%.

On to `Cc1cnc(NC(=O)c2cc(Oc3cnc(C(=O)N(C)C)nc3)c3cc(C)oc3c2)cn1`, for which the activity (max response) is -13.9%.
